Shh pathway inh: Hedgehog pathway signaling inhibitors, primary screen, luminescence, Shh-LIGHT2 cells, Gli-luciferase. inhibition, % (no concentration beside the values). 22,000 compounds, 2.1% hits. Shh-LIGHT2 Gli-luciferase reporter, 30 h. AID 2313, 2010;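 active = mean inhibition across valid replicates above about 65%, limit read from the data; inconclusive = mean under the limit, yet half or more replicates past it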;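 note: pathway switched on by Shh-conditioned medium diluted 1 in 25 in low serum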
NOMO-1 viab: NOMO-1 AML cell viability reduction, primary screen, STK33 inhibitor project, CellTiter-Glo luminescence. NOMO-1 AML viability, 72 h. inhibition, % (test concentration not listed). 37,000 compounds, 7.5% hits; in the data active = inhibition above about 80%; inconclusive = no clear call, values can overlap the other calls
MITF inh: inhibitors of MITF, primary screen, MITF inhibitor project, cell-based, luminescence | TRPM1 promoter luciferase, 24 h | inhibition, % (concentration not given with the values) | 37,000 compounds, 0.28% hits | AID 2240, 2010; in the data active = inhibition above about 85%; inconclusive = no clear call, values can overlap the other calls; inactive = below about 68%;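 note: human melanocyte line stably carrying TRPM1 promoter luciferase reporter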
Starred values were filed as active, the others as inactive; ? = inconclusive; / = not tested or not shown. Hits are enriched below; roughly 8.1% of the tested compounds scored in any of these assays.

SMILES	Shh pathway inh	NOMO-1 viab	MITF inh
O=S(=O)(NCC(O)Cn1c2ccc(Cl)cc2c2cc(Cl)ccc21)c1ccccc1 (stereo not given)	/	113*	5
Oc1ccccc1CNCc1ccccn1	/	115*	-4
COc1cccc(NC(=O)COc2ccccc2C(=O)Nc2c(C)cccc2C)c1	/	32	14
Cc1cc(C)cc(NC(=O)CSC2CC(=O)N(c3ccc(F)cc3)C2=O)c1 (stereo not given)	/	-14	-2
COc1ccc(CCNC(=O)c2ccc(-c3cccc(C(F)(F)F)c3)o2)cc1OC	/	20	-2
O=C(CC1(O)C(=O)Nc2ccccc21)c1ccc(OCC(=O)N2CCOCC2)cc1 (stereo not given)	/	19	-6
CC#CC(=O)Nc1ccc2ncnc(Nc3cccc(Br)c3)c2c1	-37	96*	0
COc1ccc(OCC(=O)Nc2c(C(=O)c3ccc(C)c(F)c3)oc3ccccc23)cc1	/	-10	30
Cc1ccc(-c2nnc(SCC(=O)c3ccccc3)n2-c2ccccc2)cc1Cl	/	16	3
CC(C)(C)c1ccc(NC(=O)c2cnccn2)cc1	-19	22	65
COC(=O)Nc1sc(C)c(C)c1C(=O)NCc1cccnc1	/	-3	-19
C[C@@H]1CN([C@@H](C)CO)C(=O)c2cc(NC(=O)Nc3ccccc3)ccc2O[C@@H]1CN(C)C(=O)Nc1cccc2ccccc12	17	67	-22
COc1ccc(NC(=O)COc2ccc(Cl)c(C)c2)c([N+](=O)[O-])c1	/	3	-89
O=[N+]([O-])c1ccccc1C(c1c[nH]c2ccccc12)c1c[nH]c2ccccc12	/	26	75
COc1ccc(C2C(=O)c3cc(OC)c(OC)cc3C2c2ccccc2)cc1OC (stereo not given)	10	30	-7
CCOC(=O)/C(=N/O)C1=NN=C(N)SC1	3	-3	-9
O=C(NCc1ccco1)c1cnn2c(C(F)F)cc(C3CC3)nc12	/	23	-10
COc1ccc([N+](=O)[O-])cc1NC(=O)CN(C)S(=O)(=O)c1ccc(Cl)cc1	/	2	4
COc1cc(OC)c2c(=O)c(O)c(-c3ccc(OC)c(OC)c3)oc2c1	43	102*	-13
C[C@@H]1CN([C@H](C)CO)C(=O)c2cccc(NC(=O)CCCCCC(=O)Nc3ccccc3N)c2O[C@@H]1CN(C)Cc1ccc(Oc2ccccc2)cc1	/	140*	21
Cc1ccccc1NC(=O)COc1ccc(C)c([N+](=O)[O-])c1	/	11	0
CS(=O)(=O)N(CC(=O)NC1CCCC1)c1cc(Cl)c(Cl)cc1Cl	/	-21	19
COc1ccc(S(=O)(=O)N(C)CC(=O)NC2CCCC2)cc1	/	9	4
COC(=O)c1ccc(C(=O)OC)c(NC(=O)c2cnn3cccnc23)c1	/	35	5
CC(=O)c1cccc(NC(=S)NCCn2cc(Cl)cn2)c1	/	15	-6
SMILES	Shh pathway inh	NOMO-1 viab	MITF inh
Cc1sc(NC(=O)COc2ccc3c(C)cc(=O)oc3c2)c(C#N)c1C	/	11	1
COc1ccc(NC(=O)Nc2cccc3c2O[C@@H](CN(C)Cc2ccccc2)[C@@H](C)CN([C@@H](C)CO)C3=O)cc1	-30	49	-6
COC(=O)c1ccc(Cl)c(NC(=O)CN(c2ccccc2Br)S(C)(=O)=O)c1	/	95*	8
C[C@@H]1CN([C@@H](C)CO)C(=O)c2cccc(NC(=O)C3CCCCC3)c2O[C@@H]1CN(C)CC1CC1	-2	31	-1
C[C@@H]1CN([C@H](C)CO)C(=O)c2cccc(NC(=O)c3ccc(-c4nccs4)cc3)c2O[C@H]1CN(C)CC1CCCCC1	-14	87*	19
O=C1CCCC2=C1C(c1ccccc1Cl)N=C(Nc1nc3ccccc3s1)N2 (stereo not given)	28	116*	23
C[C@H]1CN([C@@H](C)CO)C(=O)Cc2cc(NC(=O)c3ccncc3)ccc2O[C@@H]1CN(C)Cc1ccc(C(=O)Nc2ccccc2N)cc1	/	32	-19
COc1cccc(OC)c1C(=O)NC(=S)Nc1cccc(-c2nn3c(C)nnc3s2)c1	/	122*	39
C[C@@H]1CN([C@@H](C)CO)C(=O)c2cccc(NC(=O)Nc3ccc(C(F)(F)F)cc3)c2O[C@H]1CN(C)C(=O)Nc1ccc(C(F)(F)F)cc1	-7	105*	60
O=C(COc1ccc(Cl)cc1Cl)Nc1ccc(O)c(-c2nc3ccccc3s2)c1	/	103*	15
C[C@H](CO)N1C[C@H](C)[C@H](CN(C)Cc2ccc(C(=O)O)cc2)Oc2c(NS(=O)(=O)c3cccs3)cccc2C1=O	-35	10	3
C[C@@H]1CN([C@@H](C)CO)C(=O)Cc2cc(NC(=O)Nc3ccc(C(F)(F)F)cc3)ccc2O[C@@H]1CN(C)C(=O)NC1CCCCC1	24	113*	19
COc1ccc(N(C(=O)c2ccccc2)S(=O)(=O)c2cccc([N+](=O)[O-])c2)cc1	/	37	28
C[C@H](CO)N1C[C@H](C)[C@@H](CN(C)Cc2ccc(Cl)c(Cl)c2)Oc2c(NS(=O)(=O)c3ccc(F)cc3)cccc2C1=O	22	19	-21
C[C@@H]1CN([C@H](C)CO)C(=O)c2cccc(NC(=O)Nc3ccc(C(F)(F)F)cc3)c2O[C@H]1CN(C)Cc1ccc(Cl)c(Cl)c1	-7	104*	42
COc1ccc(C(=O)COc2cccc(NC(=O)c3ccccc3C)c2)cc1	/	5	12
CN(C)CCCN1C(=O)C(=O)C(C(=O)c2ccco2)C1c1cccc([N+](=O)[O-])c1 (stereo not given)	/	-4	-33
Cc1c(NC(=S)NC(=O)COc2ccccc2)cccc1-c1nc2ccccc2s1	/	6	19
O=C1/C(=C/c2ccc(O)cc2)SC(=S)N1CCc1ccccc1	/	102*	2
COc1ccc(C(=O)NCCn2cc(SC(C)c3ccccc3)c3ccccc32)cc1 (stereo not given)	78*	129*	20
C=Cc1ccc(O[C@@H]2O[C@H](CO)[C@@H](O)[C@H](O)[C@H]2O[C@@H]2O[C@@H](C)[C@H](O)[C@@H](O)[C@H]2O)cc1	-5	2	-7
Cc1ccc(C)c(NC(=O)C2CN(S(=O)(=O)c3ccccc3)CCN2S(=O)(=O)c2ccccc2)c1 (stereo not given)	/	41	-1
CC(C)OC(=O)C(C)Sc1ncnc2scc(-c3ccc(Br)cc3)c12 (stereo not given)	/	15	1

Assay outcomes: PubChem, Broad Institute
